Source: PubChem
This is a sample that favours compounds with a hit; in the whole collection about 2.4% have one here.
FEN1 inhibitor: blocks human flap endonuclease 1 | 390,000 compounds, 0.35% hits | Potency, µM (highest dose often 114 µM), for inactives: at the top dose activity change, negative = inhibition, hits mostly inhibitors | Recombinant FEN1 flap cleavage, fluorescence, 15 min | P39748 | AID 588795; further: on the % scale 0 is the no-effect control and ±100 the full control effect; nearly all actives have a fitted effect of over 65% in size
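With each library titrated from low to high concentration, compounds met 10 nM FEN1 for 15 min at room temperature before 50 nM substrate was added; readings at 0 and 15 min fed four-parameter Hill curve fits.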
Pol kappa inh: blocks human DNA polymerase kappa activity. Q9UBT6. purified Pol kappa, fluorescent DNA synthesis assay, 10 min. Potency, µM (doses to about 107 µM), inactives show top-dose activity, negative = inhibition, hits mostly inhibitors. 400,000 compounds, 0.53% hits. AID 588579; further: on the % scale 0 is the no-effect control and ±100 the full control effect
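Fluorescent qHTS in 1536-well format: enzyme (10 nM) and compound sat 15 min at room temperature before 50 nM substrate (final) was added. Signal taken at 0 and 10 min; no-enzyme buffer wells were negative controls.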
POLB inh: blocks human DNA polymerase beta activity; P06746; Pol beta primer extension/strand displacement, fluorescence kinetic; Potency, µM (top dose mostly 114 µM), for inactives: top-dose activity change, negative = inhibition, most hits filed as inhibitors; 340,000 compounds, 1.3% hits; AID 485314; further: on the % scale 0 is the no-effect control and ±100 the full control effect
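10 nM enzyme + cpd, 15 min RT; start with substrate 50 nM final; read 0 min and after 10 min RT. Corrected, normalized data; 4-parameter Hill curve fit.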
POLH inh: DNA polymerase eta (human) inhibition; recombinant Pol eta, fluorescent DNA replication assay; Q9Y253; Potency, µM (series often up to 114 µM), for inactives: top-dose activity change, negative = inhibition, actives largely listed as inhibitors; AID 588591; 390,000 compounds, 1.2% hits; further: on the % scale 0 is the no-effect control and ±100 the full control effect
Target sequence (Q9Y253 whole entry, looked up): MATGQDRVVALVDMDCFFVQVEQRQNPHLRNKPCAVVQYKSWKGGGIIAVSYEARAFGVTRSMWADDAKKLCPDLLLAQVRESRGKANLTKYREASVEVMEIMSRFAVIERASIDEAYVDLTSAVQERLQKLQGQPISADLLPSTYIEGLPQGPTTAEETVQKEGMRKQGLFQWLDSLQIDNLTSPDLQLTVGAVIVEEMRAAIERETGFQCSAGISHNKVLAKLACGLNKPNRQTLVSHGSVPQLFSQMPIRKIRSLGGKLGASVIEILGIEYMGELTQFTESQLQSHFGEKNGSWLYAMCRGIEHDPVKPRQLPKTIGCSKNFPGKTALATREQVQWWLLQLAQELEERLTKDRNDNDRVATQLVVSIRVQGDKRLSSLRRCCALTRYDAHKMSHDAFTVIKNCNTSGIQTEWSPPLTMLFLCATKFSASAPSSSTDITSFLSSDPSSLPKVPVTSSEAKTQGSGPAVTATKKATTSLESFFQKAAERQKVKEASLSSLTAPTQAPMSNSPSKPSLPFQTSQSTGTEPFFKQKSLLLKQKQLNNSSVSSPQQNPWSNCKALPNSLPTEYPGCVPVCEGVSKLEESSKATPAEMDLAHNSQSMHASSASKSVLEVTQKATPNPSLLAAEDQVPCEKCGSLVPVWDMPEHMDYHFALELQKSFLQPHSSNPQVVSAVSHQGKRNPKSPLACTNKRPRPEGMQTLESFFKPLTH
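Pol eta (10 nM) was preincubated with compounds for 15 min at room temperature, after which fluorescent replication substrate (50 nM final) was added to start the reaction. Fluorescence was read kinetically at 0 and 10 min.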
TDP1 block: inhibitors of human tyrosyl-DNA phosphodiesterase TDP1 | Potency, µM (series often up to 130 µM), without a hit: at the highest dose activity change, negative = inhibition, most hits filed as inhibitors | Q9NUW8 | AID 485290 | 350,000 compounds, 0.28% hits | recombinant TDP1, AlphaScreen DNA substrate cleavage; further: on the % scale 0 is the no-effect control and ±100 the full control effect; nearly all actives have a fitted effect of over 40% in size
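AlphaScreen read-out: signal falls as enzyme removes the 3' tyrosine-FITC from a 5'-biotinylated DNA oligo (15 nM, 5 min, RT). Enzyme was E. coli-made recombinant Tdp1 at 1 nM, exposed to compound for 15 min beforehand; beads 10 ug/ml, 10 min.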
POLI inh: inhibitors of human DNA polymerase iota. Pol iota fluorescent replication assay, 10 min. Potency, µM (series often up to 115 µM), inactives show at the top dose activity, negative = inhibition, usual class: inhibitors. 390,000 compounds, 1% hits
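Pol iota at 10 nM preincubated 15 min with compounds at room temperature; reaction started with fluorescent substrate, 50 nM final. Fluorescence read kinetically at 0 and 10 min; buffer-only wells as negative control.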
Numbers without * were called inactive; ? = inconclusive; nt = no result shown; ! = not confirmed by another sample; [ ] = dose if it differs, or a comment. The call rests on the fitted dose curve; in most records, active means well fitted curve in the direction sought with a large enough effect; inconclusive means small, poorly fitted or top-dose-only effect, or another doubt; inactive means no such curve, though single readings can be large; an effect the other way counts as inactive or inconclusive. Potency means the concentration at half of the fitted maximal effect.

SMILES	FEN1 inhibitor	Pol kappa inh	POLB inh	POLH inh	TDP1 block	POLI inh
COc1ccc(C(CC(=O)N2CCCC(C)C2)c2c(OC)cc(OC)c3c(-c4ccccc4)cc(=O)oc23)cc1 (stereo unspecified)	2%	79µM*	35µM*	25µM*	nt	50µM*
COc1cc2c(NC3CCN(C)CC3)nc(N3CCCN(C)CC3)nc2cc1OCCCN1CCOCC1	22µM*	-7%	nt	nt	nt	-16%
Cc1ccc(C)c(OC(=O)CSc2nnc(CNC(=O)c3ccccc3)o2)c1	8%	11%	-4%	-14%	6%	8%
C[C@H](C(=O)O)c1cccc(C(=O)c2ccccc2)c1	nt	11µM*!	nt	-18%	9%	15%
N#CC(C#N)=C1C=C2C=C(N3CCCCC3)CCC2CC1 (stereo unspecified)	?	-7%	50µM*	79µM*	8%	?
CCOc1ccc(C(=O)CSc2nnc3ccccn23)cc1	9%	3%	2%	1%	3%	0%
Cc1ccc(S(=O)(=O)Nc2nc3n(n2)C(c2ccc(F)cc2)C=C(c2ccccc2)N3)cc1 (stereo unspecified)	-1%	3%	2%	?	3%	25%
Cc1ccc2nc(N/N=C\c3ccc([N+](=O)[O-])o3)nc(-c3ccccc3)c2c1	5%	-18%	28µM*	?	0%	?
COc1cc(/C=C2\COC/C(=C\c3cc(OC)c(OC)c(OC)c3)C2=O)cc(OC)c1OC	-10%	-21%	-2%	?	8%	11µM*
Cc1nc(S/C(=C/c2ccc(-c3cc(Cl)ccc3C)o2)C(=O)O)n[nH]1	?	?	?	?	11%	?
C#CCOCCOCCOCCNc1nc(N2CCN(C(=O)CCCCCCCCCCNC(=O)[C@@H](CCSC)n3cc(CCO)nn3)CC2)nc(N2CCN(C(=O)CCCCCCCCCCNC(=O)[C@H](CCCN=C(N)N)n3cc(C[C@@H](C)CC)nn3)CC2)n1	20µM*	-19%	nt	79µM*	15%	?
O=C(CSc1nc2ccsc2c(=O)n1Cc1ccccc1)NCc1ccco1	-17%	-2%	6%	-11%	5%	42%
CCOc1cc(/C=N/Nc2nnc(C)n2N)ccc1OC(C)=O	6%	-25%	?	-16%	nt	2.8µM*
N#CCCCC1(CCCC#N)OCCO1	-1%	-1%	nt	-4%	nt	11%
O=C(CCCN1C(=O)/C(=C/c2ccccc2)SC1=S)Nc1ccc(C(=O)O)c(O)c1	-6%	-1%	-18%	-5%	8%	4%
Cc1cc(C)c(NC(=O)CCN2C(=O)c3ccccc3Sc3ncccc32)c(C)c1	10%	1%	19%	0%	-5%	-17%
CC(=O)NS(=O)(=O)c1ccc(NC(=O)c2ccc(NC(=O)c3cccs3)cc2)cc1	16%	8%	nt	-10%	45µM*	?
Cc1cc(C)cc(-n2ccnc(NCc3ccc(F)cc3)c2=O)c1	-15%	-11%	-22%	-14%	8%	23%
CCS(=O)(=O)Nc1cc2c3c(c1)CCC(=O)N3CCC2	-8%	3%	21%	4%	5%	8%
CCOC(=O)C1CCN(c2ncnc3c2c(-c2ccccc2)cn3-c2ccc(C)c(Cl)c2)CC1	1%	-13%[60.1 µM]	1%	-15%	5%	7%
CCN(c1ccccc1)S(=O)(=O)c1ccc2[nH]cc(C(=O)N3CCOCC3)c(=O)c2c1	5%	-40%	?	?	50µM*	?
O=C1N=c2ccc([N+](=O)[O-])cc2=C1c1sc(=O)[nH]c1O	?	89µM*	1%	-19%	6%	15%
O=C(C1CCCCC1)N1CCCc2ccccc21	6%	-4%	89µM*	-19%	0%	14%
CCOC(=O)c1c(C)[nH]c(C(=O)OC(C(=O)N(C)C)c2ccccc2)c1C (stereo unspecified)	-10%	-12%	nt	nt	nt	2%
CC(=O)c1ccccc1NC(=O)COC(=O)CCC1CCCC1	0%	-13%	nt	-12%	79µM*	23%
SMILES	FEN1 inhibitor	Pol kappa inh	POLB inh	POLH inh	TDP1 block	POLI inh
CCc1ccccc1NC(=O)CSc1ncc(S(=O)(=O)c2ccc(C(C)C)cc2)c(N)n1	-27%	-12%[60.1 µM]	0%	-15%	1%	?
CCCCC1=CC2=C(c3ccco3)C(=O)C(C)(OC(=O)c3ccc(OC)cc3)C(=O)C2=CN1Cc1ccc2c(c1)OCO2 (stereo unspecified)	-22%	-7%	35µM*	6%	6%[12.3 µM]	?
CC(=O)c1cccc(S(=O)(=O)N2CCC(C(=O)OC3CCOC3=O)CC2)c1 (stereo unspecified)	17%	-23%	nt	45µM*	-15%[56.1 µM]	?
Cc1c(Cl)cnc(NC(=O)COC(=O)C(NC(=O)c2ccco2)C(C)C)c1Cl (stereo unspecified)	14%	-4%	45µM*	89µM*	-5%	?
CNC(=O)c1oc(-c2ccc(Cl)cc2)nc1C	-10%	-12%	-15%	-8%	3%	17%
COc1ccc(NS(=O)(=O)c2cccc(C(=O)NN=Cc3cc(Br)c(O)c(Br)c3)c2)cc1	?	?	nt	45µM*	-14%	16µM*
N#Cc1nc(Nc2ccc(C(F)(F)F)cc2)nc(NC2CCCC2)n1	nt	nt	nt	nt	0%	nt
Cc1ccc(Nc2ccc(N)cc2S(=O)(=O)O)cc1	-26%	-1%	?	40µM*	5%	?
Cc1nc2ccc(-c3nc4ccccc4[nH]3)cc2[nH]1	-7%	-37%	13µM*	-4%	0%	?
CCOC(=O)c1nn(-c2ccc(C)cc2)c(=O)cc1OCC(=O)Nc1ccc(OC)cc1	-1%	-2%	nt	?	45µM*	18%
COc1ccc(N2CCN(C(=O)CN3C(=O)CSc4c3c(C)nn4-c3ccccc3)CC2)cc1	12%	0%	-8%	-14%	5%	-12%
CCCCC1=CC2=C(c3ccco3)C(=O)C(C)(OC(=O)c3ccc(OC)cc3)C(=O)C2=CN1Cc1ccccc1 (stereo unspecified)	-8%	-3%	45µM*	50µM*	6%[12.3 µM]	?
CN(C[C@@H](CC1CCCCC1)N(C[C@H](Cc1ccccc1)N(CCc1ccccc1)N=O)N=O)N=O	-17%	-19%	-2%	-15%	5%	24%
Cc1ccccc1Nc1nc(N)nc(COC(=O)c2ccccc2)n1	7%	-10%	1%	-18%	8%	6%
c1ccc(Nc2nc(NCc3ccco3)nc3nccnc23)cc1	9%	8%	nt	nt	50µM*	-14%
COc1ccc2c(C)nc(N/C(N)=N/S(=O)(=O)c3ccc(C)cc3)nc2c1	2%	-11%	0%	-4%	6%	89µM*
Cn1c2ccccc2n2c(=O)cc(-c3ccccc3)c(C#N)c12	1%	-7%	45µM*	-1%	-1%	97%
CCOc1ccc(NC(=O)c2c(NCc3cccnc3)sc3c2CCCC3)cc1	4%	-8%[60.1 µM]	-9%	-22%	6%	17%
CCOC(=O)c1ccc2c(c1)[C@@H]1C=CC[C@@H]1[C@H](c1cccc(OC)c1OC)N2	-20%	-32%	-12%	-7%	nt	?
